Five molecules from PubChem BioAssay can be followed below.

A word on the viability: it is a read-out of living cells in per cent, often relative to untreated cells. As usually defined, the inhibition is the relative decrease from the control value, in per cent.

Molecules are shown by their SMILES. Records with an inconclusive call do not appear. The source made the active and inactive calls.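 Rule for the calls, unless noted: active = viability increase at or above a cutoff of the median across tested compounds plus 3 SD (cut at about 8.5% in these data, passing the limit was not always enough); inconclusive = some gains above the cutoff, reason not given; inactive = the rest.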

A short description of assay [1]: reducers of endogenous Her2 protein level, primary screen, SKBR3 breast tumor cells, AlphaScreen, ATP viability (AID 461;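 active = Her2 level under about 52% in both replicate screens, with viability over 70% of control, limit read from the data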;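 for Her2 level: lower value means less Her2 protein in the cells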;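 for viability: percent of carrier control wells set as 100% viability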). The conditions noted are these: 18-24 h, measured here: SKBR3 viability, ATP luminescence, at 10 µM.
For assay [2], the target named is Receptor tyrosine-protein kinase erbB-2 (Homo sapiens) (UniProt P04626). Described as above. The note with it: 18-24 h, at 10 µM, stronger effect = lower value.
Receptor tyrosine-protein kinase erbB-2 (Homo sapiens), sequence (P04626 whole entry, looked up): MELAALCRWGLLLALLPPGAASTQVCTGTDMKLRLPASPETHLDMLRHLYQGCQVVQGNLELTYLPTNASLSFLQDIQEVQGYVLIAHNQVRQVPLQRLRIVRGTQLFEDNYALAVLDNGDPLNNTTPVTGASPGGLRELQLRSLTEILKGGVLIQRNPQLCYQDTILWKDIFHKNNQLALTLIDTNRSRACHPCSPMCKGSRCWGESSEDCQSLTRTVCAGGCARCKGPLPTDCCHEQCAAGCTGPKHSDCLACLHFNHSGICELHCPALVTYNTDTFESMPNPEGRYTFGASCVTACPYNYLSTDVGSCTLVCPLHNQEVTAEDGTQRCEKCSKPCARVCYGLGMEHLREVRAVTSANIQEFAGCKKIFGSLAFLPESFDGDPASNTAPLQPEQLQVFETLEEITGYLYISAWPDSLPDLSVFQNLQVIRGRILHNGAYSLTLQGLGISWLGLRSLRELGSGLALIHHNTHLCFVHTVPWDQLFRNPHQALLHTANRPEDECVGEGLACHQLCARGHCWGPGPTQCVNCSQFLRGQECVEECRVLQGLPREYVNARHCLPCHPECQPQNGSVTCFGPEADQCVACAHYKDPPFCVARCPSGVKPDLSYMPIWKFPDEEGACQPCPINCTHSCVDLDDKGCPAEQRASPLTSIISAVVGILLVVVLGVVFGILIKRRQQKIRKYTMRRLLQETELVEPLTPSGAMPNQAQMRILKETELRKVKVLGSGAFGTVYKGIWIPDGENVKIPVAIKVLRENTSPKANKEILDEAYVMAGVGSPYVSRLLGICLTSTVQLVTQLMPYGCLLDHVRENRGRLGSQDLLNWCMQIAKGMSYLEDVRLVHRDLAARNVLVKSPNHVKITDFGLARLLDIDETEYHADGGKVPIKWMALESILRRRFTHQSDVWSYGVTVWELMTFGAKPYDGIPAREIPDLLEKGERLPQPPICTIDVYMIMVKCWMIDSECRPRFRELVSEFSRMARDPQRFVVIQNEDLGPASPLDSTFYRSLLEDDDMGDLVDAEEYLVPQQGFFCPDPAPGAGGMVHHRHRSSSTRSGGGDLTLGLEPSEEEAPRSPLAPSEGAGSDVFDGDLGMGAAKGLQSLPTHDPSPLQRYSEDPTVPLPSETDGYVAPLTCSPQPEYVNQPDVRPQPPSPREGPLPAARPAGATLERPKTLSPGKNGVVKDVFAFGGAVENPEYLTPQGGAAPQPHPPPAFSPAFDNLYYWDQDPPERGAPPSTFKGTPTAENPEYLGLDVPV
Assay [3] is described as follows: SK-BR-3 cell growth inhibitors, pilot screen, 24 h, human (AID 572;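 active = viability at or below 10% of carrier control in both of two separate runs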;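 note: compound exposure lasted between 18 and 24 h rather than exactly 24 h; 100% = carrier-treated control wells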). The note with it: SK-BR-3 viability, CellTiter-Glo luminescence, at 10 µM, stronger effect = lower value. For orientation: ATP-based viability assays read luminescence as a measure of living cells.
Assay [4] is described as follows: HUVEC growth inhibition – cell-based, human, primary screen (AID 575;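 active = viability at or below 30% in both replicate assays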;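 note: 100% = median of untreated cell wells with 0.1% DMSO on each plate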). The note with it: HUVEC proliferation, CellTiter-Glo luminescence, 72 h; at 10 µM; stronger effect = lower value.
A short description of assay [5]: growth inhibitors of H69AR lung tumor, primary screen, human, duplicate replicates (AID 580;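 active = viability at or under a set limit in both replicates, limit being median viability minus 3 SD, cut at about 48% in these data, passing the limit was not always enough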;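 note: 100% = mean luminescence of untreated wells and 0% = no signal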). The conditions noted are these: H69AR lung tumor cells viability, ATP luminescence, 72 h; at 10 µM; stronger effect = lower value.
The nature of assay [6]: reversal of MRP1-mediated doxorubicin resistance, pilot screen, H69AR cells, doxorubicin co-treatment (AID 601;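 active = viability loss from added drug above about 55%, and viability with drug at most 40%, in both replicates, limit read from the data, passing the limit was not always enough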). The note with it: CellTiter-Glo, 72 h, at 10 µM; for differential viability (reversal): stronger effect = higher value.
Assay [7] is described as follows: 384-well plate pilot, post-Golgi transport modulator project, inhibition of yeast transport mutant growth (AID 636; in the data active = inhibition above about 31%). The conditions noted are these: absorbance 615 nm, about 18 h, stronger effect = higher value.
A short description of assay [8]: growth suppression of yeast trafficking mutant, preliminary HTS, modulators of trafficking downstream of Golgi apparatus project, 1536-format plate, OD 615 nm (AID 637; in the data active = inhibition above about 30%). The conditions noted are these: yeast transport mutant growth, absorbance 615 nm, 18 h; stronger effect = higher value.
Assay [9] is described as follows: OD615 S. cerevisiae growth inhibition, permissive medium, pilot counter-assay, permissive growth control for S. cerevisiae lifespan shortening project (AID 705;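 active = growth inhibition above 25% in both replicates, a cutoff set 3 SD above the mean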). The note with it: OD615, 24 h, at 10 µM, stronger effect = higher value.
Assay [10] in a line: Restrictive medium S. cerevisiae growth inhibition, OD615, pilot screen of yeast lifespan reduction project, restrictive growth control (AID 706;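 active = growth inhibition above a set limit, 3 SD over mean compound inhibition, in both replicates, cut at about 43% in these data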;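 note: modified DeaD lifespan yeast strain shifted to restrictive glucose medium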). The note with it: OD615, 48 h, at 10 µM, stronger effect = higher value.
The nature of assay [11]: viability gain of MRP-1-high H69AR cells under doxorubicin, pilot screen, MRP-1 activator project, CellTiter-Glo, duplicate (AID 807).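 Note: compound pretreatment 18-22 h then 72 h combined with doxorubicin; 0% = doxorubicin alone and 100% = vehicle without doxorubicin.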 The conditions noted are these: H69AR viability with doxorubicin, CellTiter-Glo luminescence; at 10 µM; stronger effect = higher value.
Assay [12] can be described thus: growth suppression of beta-catenin knockout HCT116, pilot screen, human colon tumor cells (AID 823;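 active = cell viability at or below a set limit in both duplicate runs, the limit being the all-compound median minus 4 SD, cut at about 23% in these data, passing the limit was not always enough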;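 note: 0% = wells killed by 20 µM Hyamine and 100% = untreated DMSO cell wells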). The conditions noted are these: CellTiter-Glo, 60 h, at 10 µM, stronger effect = lower value.
Assay [13] in a line: growth suppression of PTEN-deleted HCT116, pilot screen, cell-based, HCT116 clonal line, CellTiter-Glo (AID 824;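 active = viability at or below 27.92% in each of two runs, the all-compound median minus 4 SD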;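 note: 0% = 20 µM Hyamine control and 100% = vehicle cell control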). The note with it: 60 h, at 10 µM, stronger effect = lower value.
A short description of assay [14]: inhibitors of the yeast RAM network, pilot screen, dse1pr::URA3 reporter, 5-FOA selection (AID 869;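 active = inhibition over a set limit, the all-compound mean plus 3 SD, in both replicate runs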;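 note: 0% = DMSO wells with no growth and 100% = 10 µM 1-NA-PP1 with full growth; RAM network block rescues cells from 5-FOA so hits raise OD615 growth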). The note with it: S. cerevisiae dse1pr::URA3 5-FOA growth, OD615, 2 d; at 10 µM; stronger effect = higher value; strain carries analog-sensitive mutant Cbk1 kinase.
The nature of assay [15]: RAM signaling pathway blockade in yeast – S. cerevisiae, Pdr1DBD-CYC8 efflux-inhibited sensitized strain, primary screen (AID 1298;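 active = RAM network inhibition above 8.4% in each of two replicates, 3 SD over the compound average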;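 note: 0% = DMSO untreated cells without growth and 100% = 10 µM 1-NA-PP1 full growth; higher means more yeast growth rescued from 5-FOA killing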). The note with it: S. cerevisiae cbk1-as DSE1-URA3 strain, 5-FOA growth OD615, 2 d; at 50 µM; stronger effect = higher value.
[16] abbreviates: H69AR cells + 2 uM doxorubicin, measured here: viability with 2 uM doxorubicin, stronger effect = lower value.
Setting [17] is: H69AR cells, compound alone cytotoxicity.

With `CCC(C)OC(=O)C1=C(C)NC2=C(C(=O)C(C(=O)OC)C(C)C2)C1c1ccc(N(C)C)cc1` (stereo not given), the viability is 94.5% in assay [1]; 94.5% (inactive) in assay [3]; 110% (inactive) in assay [4]; 95.8% (inactive) in assay [5]; 91.5% in assay [6] (setting [16]); 95.8% in [6] (setting [17]). Also, the viability in [12] was 86% (inactive); in assay [13] it was 75.7% (inactive). For the same molecule, the Her2 level in assay [2] is 108% (inactive). Moreover, the differential viability (reversal) in assay [6] (H69AR cells + 2 uM doxorubicin) is 4.35% (inactive). In addition, the inhibition in [7] was -2.11% (inactive); in assay [8] it was -5.09% (inactive); in assay [14], 1.46% (inactive). In addition, the growth inhibition in assay [9] is -3.15% (inactive); in assay [10], -7.23% (inactive). The viability increase in [11] is -0.39% (inactive). The RAM network inhibition in assay [15] was 8.17% (inactive).
`CC1CN(c2c3c(nc4ncnn24)CCCC3)CC(C)O1` (stereo not given): the viability in assay [1] was 89.5%; in [3], 89.5% (inactive); in [4], 102% (inactive); in assay [5], 90.7% (inactive); in [6] (setting [16]), 86.2%; in assay [6] (setting [17]) it was 90.7%. Moreover, the viability is 88.9% (inactive) in assay [12] and 90.8% (inactive) in [13]. Moreover, in assay [2], the Her2 level is 88% (inactive). Further, the differential viability (reversal) in assay [6] (H69AR cells + 2 uM doxorubicin) was 4.54% (inactive). The inhibition in assay [7] was -4.87% (inactive); in assay [8], 2% (inactive); in assay [14], 1.57% (inactive). In addition, the growth inhibition in assay [9] was 3.17% (inactive); in assay [10], -4.12% (inactive). For the same molecule, the viability increase in assay [11] was -1.41% (inactive). Moreover, the RAM network inhibition in [15] is -1.85% (inactive).
On to `O=C(Nc1nc(-c2ccccn2)cs1)C1CC1`, for which the viability in assay [1] was 93.5%; in assay [3], 93.5% (inactive); in assay [4], 96.1% (inactive); in assay [5], 82% (inactive); in [6] (setting [16]), 101%; in assay [6] (setting [17]), 82%. Moreover, the viability is 67.3% (inactive) in assay [12] and 70.5% (inactive) in assay [13]. Moreover, the Her2 level in [2] is 97.5% (inactive). In assay [6] (H69AR cells + 2 uM doxorubicin), the differential viability (reversal) was -19.5% (inactive). Besides, the inhibition in assay [7] is 1.07% (inactive); in assay [8] it was -3.17% (inactive); in assay [14], 0.575% (inactive). For the same molecule, the growth inhibition is 0.675% (inactive) in [9] and 1.15% (inactive) in [10]. The viability increase in assay [11] was 0.73% (inactive). Further, in assay [15], the RAM network inhibition was 0.89% (inactive).
Turning to `C=C(C)c1cccc(C(C)(C)NC(=O)NCC2CCCO2)c1` (stereo not given), the viability was 94% in [1]; 94% (inactive) in assay [3]; 79.9% (inactive) in [4]; 93.7% (inactive) in assay [5]; 86.5% in [6] (setting [16]); 93.7% in [6] (setting [17]). Also, the viability in assay [12] is 94.7% (inactive); in assay [13] it was 96.2% (inactive). Moreover, the Her2 level in [2] was 98% (inactive). Moreover, the differential viability (reversal) in assay [6] (H69AR cells + 2 uM doxorubicin) is 7.16% (inactive). The values for the inhibition in assay [7], in [8] and in [14] were 0.77% (inactive), -8.5% (inactive) and 1.77% (inactive), respectively. Also, the growth inhibition in assay [9] is -6.62% (inactive); in [10] it was -9.92% (inactive). Also, in [11], the viability increase is -0.54% (inactive). Besides, the RAM network inhibition in [15] is 1.07% (inactive).
In the case of `Cc1ccc(CNC(=O)C2CCCN(S(=O)(=O)c3cnc[nH]3)C2)cc1` (stereo not given), the viability in assay [1] is 94%; in [3] it was 94% (inactive); in [4] it was 94.5% (inactive); in [5], 106% (inactive); in [6] (setting [16]), 92.3%; in [6] (setting [17]), 106%. In addition, the viability in assay [12] is 109% (inactive); in assay [13], 102% (inactive). For the same molecule, the Her2 level in assay [2] is 110% (inactive). The differential viability (reversal) in assay [6] (H69AR cells + 2 uM doxorubicin) is 13.9% (inactive). The inhibition was -2.13% (inactive) in assay [7], -3.61% (inactive) in [8] and 0.415% (inactive) in assay [14]. Further, the figures for the growth inhibition in assay [9] and in [10] were 0.76% (inactive) and 6.6% (inactive), respectively. In assay [11], the viability increase was 0.52% (inactive). In addition, the RAM network inhibition in assay [15] was 1.04% (inactive).
